Experimental findings from the supplement of paper PMC6555819 are described below.

One experiment has as its system PPARg DBDmut:RXRa IVT, anti-PPARg (DBD mutation: PPARg1 K132A/R137A, NR concentration 270 nM, RXRa partner concentration 90 nM). Kind of experiment: PBM binding z-score (relative to random genomic background probes); higher = stronger binding; sequences stand for … in GC…GCGATTGACAGCGTAGAATGAAGG
An outline of the steps: (§1)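 Ligand-free nuclear receptor dimers were bound for 1 h to custom Agilent 4×180K protein-binding microarrays. Detection used antibodies against each partner (one per run). Binding z-scores rest on regression-normalized fluorescence, with random background probes as the reference.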
AATACAGGGTCATCGTAGGCCAGAGAACGCACAG displayed a PBM binding z-score of 1.71.

Sequence CCGACTGGGGCATAAGGTTACGATAAGCCAGCCC gave a PBM binding z-score of -0.323.

With CGTCCAAGGTCAGAGAGGTAAGTGAATGCCGAGT, the PBM binding z-score was -0.583.

The sequence TCGAGTAGGTTACCAATGGGGCGTTCAGCTTTCT had a PBM binding z-score of -0.504.

As for CCTCCTGGGCCAAAGGTCATTGATTCCAATGCTC, the PBM binding z-score was -0.712.

Regarding GCGACTGGGGCATCAGGAGGTTACCATAACTTAA, the PBM binding z-score is -0.435.

Sequence CCTATTAGTTGACCATAAGGGCAACGGAAGCTCG registered a PBM binding z-score of 0.427.

CAAACTAGGTCAACGGAAGGTCAAAGTCCGCATG showed a PBM binding z-score of 4.8.

The sequence ACTATTAGTTGAGACGCGGGCAACCGATAGGTTG displayed a PBM binding z-score of 0.481.

As for ACTAGTTAGTCAGCTGAGGTCACACACAATTCGG, the PBM binding z-score turned out to be 0.856.

ATCGAAAGGTCGAAGGTGAATATACCCACCCGAA registered a PBM binding z-score of 0.488.

For the sequence ATATCTAGGTTAGCTGGGGTCATTCAGACTAGGC, the PBM binding z-score was found to be 2.02.

TCTTGTAGATCAAGCAGGTTAAGAAGGCCTGAGT: the PBM binding z-score turned out to be 0.564.

Sequence CCAGACAGGTTAAAGGTAACTCAGTCTGGTACGC had a PBM binding z-score of -0.35.

Sequence TCTTGTAGATCAAAGGTTAAGTAAGCCGAAGCCT had a PBM binding z-score of 0.677.

TCTGCAAGGTCAGTTGGTCAGCTAACGAGCTGCC displayed a PBM binding z-score of 0.998.

In turn, TTACCAAGGTGAAGGTCGCTGATCCCTCTGTAGA showed a PBM binding z-score of -0.525.

In turn, ACTTACGGGGCAACGAGGTTATAGCACGCGTATA showed a PBM binding z-score of 0.904.

Turning to TCTGCTAGGTCAACGATGGTCAGCCAATCTGCTA, the PBM binding z-score was 0.0146.

On to ATCTCTACGTAACCAAGTTCAGTGAATGCCGAAC, for which the PBM binding z-score amounted to 0.854.

The sequence GCTATTAGTTGAAAGGGCATCCGAATGATTCTCG returned a PBM binding z-score of 0.336.

CGAACTAGGTCGTTGACAGGACAGTGAATAGTAA returned a PBM binding z-score of 0.86.

Turning to TCATATAGGTAACAGGTGAAAGTCGGTGTGGTAA, the PBM binding z-score came to 0.985.

Turning to AGAATGAGGTTACCAAAGATCAGGGACACGCTTG, the PBM binding z-score turned out to be 0.894.

Sequence CGAACTAGGTCAAGGACAGTGCATCTCCGCACGC displayed a PBM binding z-score of 1.65.

In turn, CCTACTGGGCCATCTGGTCATTGATATCAACGTT registered a PBM binding z-score of 0.821.

For the sequence CGTCCAAGGTCAAAGGAGGTCAGTGAAGACAGAT, the PBM binding z-score was 0.585.

With ACTAGCAGGCCAAGTTTGGGTGACTCAAACAAAG, the PBM binding z-score is -1.13.

Sequence CAAACTAGGTCACCGGAAGGTCAAAATCCGCATG displayed a PBM binding z-score of 7.15.

In turn, CCTGCTAGGTCAATGGTCAACTAAAGCAGCTCGC registered a PBM binding z-score of 0.116.

In turn, CCAGACAGGTGAGAAGGTATCTCAGCCTCGATTA registered a PBM binding z-score of -1.02.

Regarding TCTAGCAAGCCAGAGGGTCACTCAAGAGGTACGG, the PBM binding z-score was -1.2.

As to CGTCCAAGGTCAGAGAGCTCAGTGAATGCCGAGT, the PBM binding z-score was -0.717.

CGTCCAAGGTCAAGGTCAGCGAAAGAGACTCGAA gave a PBM binding z-score of 0.201.

CCTACTCGGCCATTCAGAGGTCATTGATCATATG displayed a PBM binding z-score of 0.471.

Sequence TCGAATAGGTTACCAATGGGGCATTCAGCTTTCT had a PBM binding z-score of 0.24.

In the case of ATCGAGAGGTCGAAGGTGAGTATACCCACCCGAA, the PBM binding z-score worked out at 0.516.

Turning to CCTTGCAGGCCAGGGTCACTCAAGCATTTCGCTT, the PBM binding z-score was -0.933.

TCGCGTAGGTTAGTCGGGGCATTCAGCCAACATA returned a PBM binding z-score of -0.631.

Consider AGGATGAGGTTACCAAAGATCAGGGAAACGCTTG, for which the PBM binding z-score was found to be 0.557.

The test system of a further experiment is PPARg DBDmut IVT, anti-PPARg (DBD mutation: PPARg1 K132A/R137A, NR concentration 270 nM). Described as above. An outline of the steps:
as §1
With AATACAGGGTCATCGTAGGCCAGAGAACGCACAG, the PBM binding z-score was 1.62.

As for CCGACTGGGGCATAAGGTTACGATAAGCCAGCCC, the PBM binding z-score was -1.04.

CGTCCAAGGTCAGAGAGGTAAGTGAATGCCGAGT: the PBM binding z-score is -0.788.

In the case of TCGAGTAGGTTACCAATGGGGCGTTCAGCTTTCT, the PBM binding z-score was -0.846.

CCTCCTGGGCCAAAGGTCATTGATTCCAATGCTC: the PBM binding z-score was -0.452.

Take GCGACTGGGGCATCAGGAGGTTACCATAACTTAA: the PBM binding z-score is -0.747.

As to CCTATTAGTTGACCATAAGGGCAACGGAAGCTCG, the PBM binding z-score was found to be 0.782.

The sequence CAAACTAGGTCAACGGAAGGTCAAAGTCCGCATG came in with a PBM binding z-score of 2.05.

ACTATTAGTTGAGACGCGGGCAACCGATAGGTTG yielded a PBM binding z-score of 0.188.

The sequence ACTAGTTAGTCAGCTGAGGTCACACACAATTCGG gave a PBM binding z-score of 0.622.

Sequence ATCGAAAGGTCGAAGGTGAATATACCCACCCGAA had a PBM binding z-score of 1.25.

ATATCTAGGTTAGCTGGGGTCATTCAGACTAGGC showed a PBM binding z-score of 2.45.

Consider TCTTGTAGATCAAGCAGGTTAAGAAGGCCTGAGT, for which the PBM binding z-score was found to be 0.0402.

Consider CCAGACAGGTTAAAGGTAACTCAGTCTGGTACGC, for which the PBM binding z-score was -0.757.

As to TCTTGTAGATCAAAGGTTAAGTAAGCCGAAGCCT, the PBM binding z-score turned out to be 0.732.

As for TCTGCAAGGTCAGTTGGTCAGCTAACGAGCTGCC, the PBM binding z-score was 1.09.

Consider TTACCAAGGTGAAGGTCGCTGATCCCTCTGTAGA, for which the PBM binding z-score was -0.735.

Consider ACTTACGGGGCAACGAGGTTATAGCACGCGTATA, for which the PBM binding z-score stood at 0.257.

TCTGCTAGGTCAACGATGGTCAGCCAATCTGCTA registered a PBM binding z-score of -0.247.

In the case of ATCTCTACGTAACCAAGTTCAGTGAATGCCGAAC, the PBM binding z-score turned out to be 0.806.

Turning to GCTATTAGTTGAAAGGGCATCCGAATGATTCTCG, the PBM binding z-score amounted to 0.482.

CGAACTAGGTCGTTGACAGGACAGTGAATAGTAA gave a PBM binding z-score of 0.354.

Take TCATATAGGTAACAGGTGAAAGTCGGTGTGGTAA: the PBM binding z-score is 1.02.

With AGAATGAGGTTACCAAAGATCAGGGACACGCTTG, the PBM binding z-score worked out at 0.0801.

As to CGAACTAGGTCAAGGACAGTGCATCTCCGCACGC, the PBM binding z-score amounted to 0.963.

Take CCTACTGGGCCATCTGGTCATTGATATCAACGTT: the PBM binding z-score came to 0.613.

Take CGTCCAAGGTCAAAGGAGGTCAGTGAAGACAGAT: the PBM binding z-score is -0.349.

Sequence ACTAGCAGGCCAAGTTTGGGTGACTCAAACAAAG gave a PBM binding z-score of -1.09.

With CAAACTAGGTCACCGGAAGGTCAAAATCCGCATG, the PBM binding z-score was 5.58.

In the case of CCTGCTAGGTCAATGGTCAACTAAAGCAGCTCGC, the PBM binding z-score is -1.17.

CCAGACAGGTGAGAAGGTATCTCAGCCTCGATTA yielded a PBM binding z-score of -0.0601.

The sequence TCTAGCAAGCCAGAGGGTCACTCAAGAGGTACGG yielded a PBM binding z-score of -1.18.

Turning to CGTCCAAGGTCAGAGAGCTCAGTGAATGCCGAGT, the PBM binding z-score is -0.346.

As to CGTCCAAGGTCAAGGTCAGCGAAAGAGACTCGAA, the PBM binding z-score was -0.753.

Regarding CCTACTCGGCCATTCAGAGGTCATTGATCATATG, the PBM binding z-score came to 0.672.

Sequence TCGAATAGGTTACCAATGGGGCATTCAGCTTTCT displayed a PBM binding z-score of -0.411.

The sequence ATCGAGAGGTCGAAGGTGAGTATACCCACCCGAA came in with a PBM binding z-score of 0.104.

As to CCTTGCAGGCCAGGGTCACTCAAGCATTTCGCTT, the PBM binding z-score is -1.48.

As for TCGCGTAGGTTAGTCGGGGCATTCAGCCAACATA, the PBM binding z-score is -0.248.

The sequence AGGATGAGGTTACCAAAGATCAGGGAAACGCTTG yielded a PBM binding z-score of 0.461.
